Reference: the supplement of paper PMC6555819

Columns and labels:
Test in all cases: PBM binding z-score (relative to random genomic background probes); higher = stronger binding; sequences stand for … in GC…GCGATTGACAGCGTAGAATGAAGG
[1] = system: PPARg:RXRa DBDmut IVT, anti-RXR (DBD mutation: RXRa K156A/R161A, NR concentration 270 nM, RXRa partner concentration 90 nM)
Method in brief: (§1)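 Custom Agilent 4×180K protein-binding microarrays carried double-stranded probes. Their 34-nt variable regions held direct-repeat seeds, single-nucleotide variants, half-site ablations and random human genomic background sequences. Arrays were incubated 1 h with ligand-free nuclear receptor dimers in PBS pH 7.4, 2% milk, 0.02% Triton X-100, 1 mM DTT, 0.2 mg/mL BSA and 0.4 mg/ml salmon testes DNA. Antibodies against each partner (one per run) detected binding, and scanned fluorescence was regression-normalized. Binding z-scores use random background probes as reference.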

[2] = system: PPARg:RXRa IVT, anti-PPARg (NR concentration 270 nM, RXRa partner concentration 90 nM)
Method in brief: as §1

[3] = system: PPARg DBDmut:RXRa IVT, anti-PPARg (DBD mutation: PPARg1 K132A/R137A, NR concentration 270 nM, RXRa partner concentration 90 nM)
Method in brief: as §1

[4] = system: PPARg DBDmut IVT, anti-PPARg (DBD mutation: PPARg1 K132A/R137A, NR concentration 270 nM)
Method in brief: as §1

[5] = system: PPARg homodimer (NR concentration 180 nM)
Method in brief: as §1

[6] = system: PXR:RXRa (NR concentration 270 nM, RXRa partner concentration 90 nM)
Method in brief: as §1

[7] = system: PXR homodimer (NR concentration 270 nM)
Method in brief: as §1

[8] = system: RARa:RXR (NR concentration 270 nM, RXRa partner concentration 90 nM)
Method in brief: as §1

[9] = system: RARa homodimer (NR concentration 270 nM)
Method in brief: as §1

[10] = system: RARb:RXRa (NR concentration 270 nM, RXRa partner concentration 90 nM)
Method in brief: as §1

Sequence	PBM binding z-score [1]	PBM binding z-score [2]	PBM binding z-score [3]	PBM binding z-score [4]	PBM binding z-score [5]	PBM binding z-score [6]	PBM binding z-score [7]	PBM binding z-score [8]	PBM binding z-score [9]	PBM binding z-score [10]
CAAACTAGGTCACCAAAGGTCAAAGTCGAATGAC	8.22	9.1	3.38	2.17	3.38	6.88	2.28	7.52	3.8	5.85
CGTCCAAGGTCAAGGTCGGTGAAAGAGACTCGAA	3.16	4.02	-0.058	-0.563	2.86	4.31	0.887	5.05	0.962	5.34
ATCGAAAAGTCGACGAGGTGAGTATACACCGTTT	-0.448	0.432	0.0649	0.51	-0.218	0.103	-0.0447	0.451	-0.121	0.388
ATCTCTAGGTAAGACTCAGTACAGTGAAGAACGC	1.66	1.18	0.455	1.12	1.13	-0.0434	0.717	0.344	1.32	0.147
TCTATTAGTTGAAGGGCTACCGACGAGTCCGTTT	2.41	0.0404	0.251	-0.451	1.24	0.647	0.375	0.611	1.16	0.525
TTACCAAGGTGAAGGTCATTGATCCCTCTGTAGA	2.03	4.57	1.28	-0.00818	2.06	3.74	0.712	3.95	0.469	3.88
ACTATTAGTTGACTTAGGGTAACCGATACGACGC	0.838	0.626	1.67	1.36	0.663	0.483	0.517	0.73	0.861	0.582
CCAGACAGGTCAAAGGTAACTCAGTCTGGTACGC	3.48	3.96	-0.0161	0.672	2.75	4.5	0.483	6.08	0.857	4.52
ACTATTAGTTGACTTAGGGCAACAGATACGACGC	0.146	0.696	1.18	1.49	0.262	0.159	0.123	0.356	0.66	0.851
TAGCCTAGGTCAAATCGGGCCAGTATACGCTATA	1.98	3	0.169	0.237	1.68	2.95	-0.306	2.74	-0.373	3.68
ACTAGCAGGCCAAGTTTGGGTCACGCAAACAAAG	1.23	1.63	-0.285	-0.284	0.631	1.61	-0.0621	2.51	-0.0801	2.33
TCTATTAGTTGAAGAGCAACCGACGAGTCCGTTT	2.11	-0.0307	-0.198	0.372	0.184	0.265	0.467	-0.0573	0.544	0.129
TGAATGTGGTTATAAGATCAGGGAACGTTGCAAA	-0.328	0.343	0.967	1.11	0.749	0.00497	0.777	-0.382	1.15	0.0382
GCTGCTAGGTGAGGTTGGTCAGCTAACGGGTACG	2.07	0.995	-0.621	-0.843	-0.464	-0.499	-0.63	-0.358	-0.904	0.502
TCTGCTAGGTCCACGATGGTCAGCTAATCTGCTA	0.568	-0.114	-0.95	-0.628	-0.907	-0.483	-1.23	-0.477	-1.27	0.204
TGTATGAGGTTATAAGATCAGGGAACGTTGCAAA	0.0132	0.98	0.426	0.745	0.994	1.1	-0.0169	1.62	0.679	1.47
TGAAAGAGGTTAAAGATCAGGGAACGTGGCGTCG	0.975	2	0.776	-0.385	1.36	2.29	0.0556	3.68	0.0643	2.67
ATCACTAGGTAAGACTCAGTTCAGTGAAGAACGC	3.04	2.02	0.271	1.07	0.437	0.891	0.972	0.026	1.03	0.143
CAAACTAGGTCAAAGAGGTCAAAGTCCGTGCGTA	8.36	8.45	2.17	1.31	5.02	6.37	10.5	6.42	2.57	4.77
TATACAGTGTCAAAGGCCAGAGTACGAATGTCGA	0.051	2.04	0.51	1.14	0.46	0.552	0.236	1.33	0.548	1.88
CCTATTAGTTGGCCATAAGGGCAACCGAAGCTCG	0.405	0.608	0.65	-0.464	0.599	0.101	0.238	0.307	0.354	1.11
AGAATGAGGTTATTAAGAACAGGGAATTGCGGTC	3.07	2.57	0.828	0.0753	0.538	1.13	0.548	1.32	0.488	1.4
ATCGAAAGGTCGAGGGGAGTATAGAGAAAGGGAA	0.44	1.72	1.88	1.27	1.83	2.27	0.897	3.24	1.45	3.97
CCAGACAGGTGAAAGCTAACTCAGTCTGGTACGC	1.15	0.32	-0.519	-0.546	-0.106	-0.352	-0.314	-0.197	-0.137	0.542
CCTACTGGGCCATCAGGTCATTGTTATCAACGTT	4.42	5.23	1.61	0.711	1.35	1.63	0.409	2.03	0.317	2.07
